CF NFkB block: inhibitors of PAF-induced NF-kB signaling, primary screen, cell-based, GFP fluorescence, uHTS; KKLEB NF-kB-GFP reporter, GFP fluorescence overnight; inhibition, % at 5 µM; 0.86% of 360,000 active; AID 588850, 2011;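 active = at least 50% inhibition at 5 µM, scaled per plate between neutral and stimulator controls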;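 note: PAF is a Pseudomonas aeruginosa culture filtrate used as stimulus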
HIF-2a inh: HIF-2a reporter inhibitors, primary screen, luminescence, 786-0 RCC cells | 0.72% of 360,000 active | 786-0 RCC cells HIF-2a reporter, luciferase luminescence, overnight | AID 624352, 2012 | inhibition, % at 18.8 µM;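 active = inhibition of the luminescence signal of 40% or more relative to plate controls, in a single-dose primary screen at 18.75 µM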
Peg3 prom inh: Peg3 promoter-driven luciferase inhibitors, primary screen, cell-based, HeLa, luciferase luminescence; AID 588405, 2011; 1.7% of 360,000 active; inhibition, % at 20 µM; HeLa PEG-Prom luciferase reporter, overnight;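 active = inhibition of at least 50% at 20 µM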
MITF TRPM1 inh: inhibitors of MITF-dependent TRPM1 promoter reporter, primary screen, cell-based, SK-MEL-5, single point, luciferase. SK-MEL-5 TRPM1 promoter luciferase, 24 h. inhibition, % at 12.5 µM. 0.83% of 330,000 active;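 active = mean inhibition across replicates of 60% or more, whatever share of single replicates reaches that level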
KKLEB cytotox: cytotoxicity in KKLEB CF airway cells, primary screen, cytotoxicity control for CF NF-kB inhibitor project, cell-based, uHTS, fluorescence assay plates | KKLEB CF airway cells viability, ATPlite luminescence, overnight; active compounds read low; cells stimulated with P. aeruginosa culture filtrate | activity change (cytotoxicity), % at 5 µM | 0.36% of 360,000 active;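 active = corrected activity change at or below -50% at 5 µM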
Shn3 3UTR inh: reduction of Shn3 3'UTR firefly luciferase signal, primary screen, Schnurri-3 inhibitor project, cell-based, Clone20 osteoblasts, set 2; 0.52% of 360,000 active; inhibition, % at 12.5 µM; Clone20 osteoblast Shn3 3'UTR firefly luciferase, 24 h;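 active = mean inhibition of at least 75% with every replicate also reaching 75%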
Hits are given with their value; - = inactive; . = no result given. Compounds with a hit are over-represented: about 2.8% of the library has one in this group of screens.

SMILES	CF NFkB block	HIF-2a inh	Peg3 prom inh	MITF TRPM1 inh	KKLEB cytotox	Shn3 3UTR inh
Oc1ccc(C[C@H]2CNCCN2CCCCC2CCCCC2)cc1	-	-	106	-	-	-
OCCCNCc1ccc(N(c2ccccc2)c2ccccc2)cc1	-	-	-	-	-	-
CN(C)CCNc1ccc(CO)c2sc3ccc(O)cc3c(=O)c12	-	50	100	85	-	-
COC(=O)C1=C(C)N(Cc2ccco2)C(=O)/C1=C\c1ccc(N(C)C)cc1	-	-	-	-	-	-
COc1ccc(-c2csc(NC(=O)CSc3nc(C)nc4sc(C(=O)O)c(C)c34)n2)cc1	-	-	-	-	-	-
COc1cccc(/C=N/Nc2nc3ccccc3n3cnnc23)c1O	-	-	71	-	-	-
COc1ccc(Nc2c3c(nc4ccccc24)CCCC3)cc1OC	-	-	-	-	-	-
COc1ccc(S(=O)(=O)Nc2ccc3c(c2)C(=O)N([C@H](C)CO)C[C@H](C)[C@@H](CN(C)S(=O)(=O)c2cn(C)cn2)OCCCC[C@H](C)O3)cc1	-	-	-	.	-	-
O=C(c1ccccc1)c1ccc(N2CCN(C(=O)c3ccc(F)cc3F)CC2)c(F)c1	-	-	-	.	-	-
COc1ccc(-n2nc3cc(C)c(NC(=S)NC(=O)c4ccccc4C)cc3n2)cc1	55	-	-	-	-59	-
Nc1nc(CCl)nc(Nc2ccc3ccccc3c2)n1	78	-	-	-	-	-
CCCCNC(=NCc1cccc(C(F)(F)F)c1)Nc1ccccc1	-	-	76	-	-	-
O=C1CCCN1CC(O)CS(=O)(=O)Cc1ccccc1Cl (stereo not given)	-	-	-	-	-	-
CC(NCCCOc1cccc2ccccc12)c1ccccc1 (stereo not given)	-	-	94	-	-	-
O=C(O)CCN1CCc2ccccc2C1c1ccncc1 (stereo not given)	-	-	-	-	-	-
CCCCN(CC)CCCNC(=S)Nc1ccc2nc3n(c(=O)c2c1)CCCCC3	-	-	-	-	-	-
N=c1n(CC(=O)c2ccc([N+](=O)[O-])cc2)c2ccccc2n1Cc1ccccc1Cl	-	-	85	79	-	-
C=CCN1C(=O)C(CC(=O)Nc2ccc(OCCC)cc2)N(CCCN2CCN(Cc3ccccc3)CC2)C1=S (stereo not given)	-	-	52	-	-	-
CC1=CC(=O)C(C(C)C)=C/C1=N/OS(=O)(=O)c1ccccc1	-	-	106	-	-	-
CCOC(=O)CSc1nc(C2CC2)nc2ccccc12	-	-	-	-	-	-
COc1ccc(N=N/C(=C\O)C(=O)c2cccs2)cc1	75.5	-	-	-	-	-
O=C(NCc1nc2ccccc2[nH]1)C1=C[C@H](c2ccc(C(F)(F)F)cc2)C[C@H](OCCCCO)O1	-	-	-	-	-	-
N#Cc1c([N+](=O)[O-])cc([N+](=O)[O-])cc1S(=O)(=O)Cc1ccccc1	82	94	98	93	-62	95
CCN(CC)Cc1cc(Nc2c3ccccc3nc3c4ccccc4n(C)c23)cc(CN(CC)CC)c1O	-	-	102	78	-	-
c1ccc([C@H]2CNCCN2CCc2cccc3ccccc23)cc1	-	-	86	-	-	-
SMILES	CF NFkB block	HIF-2a inh	Peg3 prom inh	MITF TRPM1 inh	KKLEB cytotox	Shn3 3UTR inh
c1ccc(CNc2c(-c3cccc(SC4CCCCC4)c3)nc3ccccn23)cc1	-	-	86	-	-	90
Cc1ccc2nc(-c3ccc(NC(=S)NC4CC(C)(C)NC(C)(C)C4)cc3)sc2c1	-	-	105	-	-	-
COc1ccc(N(C)C(=O)c2ccc3snnc3c2)cc1	-	-	-	.	-	87
Cc1ccc(Cl)cc1N1CCN(C(=O)Cc2csc(Nc3nc(=S)[nH]c4ccccc34)n2)CC1	-	-	-	-	-	-
O=C(N/N=C/c1sc(N2CCOCC2)nc1-c1ccccc1)c1ccccc1Cl	-	-	-	-	-	-
Cc1cc(C(=O)CCl)c(C)n1-c1c(C)n(C)n(-c2ccccc2)c1=O	-	-	60	-	-	-
CC(=NNC(=S)N1CC2CCC(CC2)C1)c1cnccn1	-	-	-	65	-	84
CC1(C)OC2CC3C4CC=C5CC(O)CCC5(C)C4CCC3(C)C2(C(=O)CO)O1 (stereo not given)	-	-	-	-	-	-
Nc1ccc(C(=O)OCC(=O)N2CCc3ccccc3C2)cc1[N+](=O)[O-]	-	-	-	-	-	-
CC(C)c1nnc(NC(=O)CCS(=O)(=O)c2nc(-c3cccs3)cc(C(F)(F)F)n2)s1	95	-	107	-	-	99
CC[C@@H](C(=O)[C@@H](C)[C@@H](O)[C@H](C)CCc1ccc(C)c(O)c1C(=O)O)[C@H]1O[C@](CC)([C@H]2CC[C@](O)(CC)[C@H](C)O2)C[C@@H]1C	76	-	94	-	-51	92
Cc1ccc(NS(=O)(=O)c2ccc(C(=O)NC3CCN(Cc4ccccc4)CC3)cc2)cc1	-	-	-	-	-	84.9
CC1(C)OC2CC3C4CCC5=CC(=O)CCC5(C)C4(F)C(O)CC3(C)C2(C(=O)CO)O1 (stereo not given)	96.4	-	-	-	-	-
Cc1ccc2nc3c(c(N)c2c1)CCN3C	-	-	-	-	-	-
Cc1ccc2c(c1)[C@H]1[C@H](CO2)[C@H](c2ccccc2)[C@]2(C)C(=O)Nc3cc(F)ccc3C(=O)N12	-	-	68	-	-	-
Cc1cc(C(=O)Nc2ccccc2N2CCOCC2)ccc1[N+](=O)[O-]	-	-	-	-	-	-
CCOC(=O)c1cnc2ccc(Cl)cc2c1NCCN(C)C	-	-	59	-	-	-
O=C(Cn1c2ccccc2c(=O)c2ccccc21)Nc1cccc(F)c1	-	-	-	-	-	-
